Measured values reported in PubChem BioAssay (NCATS).
Records with an inconclusive call do not appear. Calls of active or inactive are those of the source. Unless noted, calls come from the whole dose curve; as a rule, active = well fitted curve in the direction sought with a large enough effect; inconclusive = small, poorly fitted or top-dose-only effect, or another doubt; inactive = no such curve, though single readings can be large; an effect the other way counts as inactive or inconclusive.

Experiments:
[1] = molecular target: Glutaminase kidney isoform, mitochondrial (Homo sapiens) (UniProt O94925); assay: qHTS for Inhibitors of Glutaminase (GLS): LOPAC Validation (AID 624146); note: potency is the fitted concentration of half-maximal effect; nearly all actives have a fitted effect of over 60% in size
Summary of the method: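 Glutamate formation by hKGA was monitored fluorometrically using coupled glutamate oxidase, HRP and Amplex Red. Substrate was added as 1 mM L-glutamine solution; incubation was 30 min at RT after an initial read.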

[2] = qHTS of Nrf2 Activators: LOPAC Validation (AID 624149)
Summary of the method: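 Cells (AREc32_Fluc) are plated at 1000 per well in OPTI-MEM containing 5% FBS and left overnight. Compounds are pinned in and incubated 24 hr at 37 deg C, and firefly luciferase is detected with Steady-Glo.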

[3] = molecular target: Arylsulfatase A (Homo sapiens) (UniProt P15289); assay: qHTS screen for enhancers of Arylsulfatase A (ASA1): LOPAC Validation Assay (AID 720538)
Arylsulfatase A (Homo sapiens), sequence (P15289 whole entry, looked up): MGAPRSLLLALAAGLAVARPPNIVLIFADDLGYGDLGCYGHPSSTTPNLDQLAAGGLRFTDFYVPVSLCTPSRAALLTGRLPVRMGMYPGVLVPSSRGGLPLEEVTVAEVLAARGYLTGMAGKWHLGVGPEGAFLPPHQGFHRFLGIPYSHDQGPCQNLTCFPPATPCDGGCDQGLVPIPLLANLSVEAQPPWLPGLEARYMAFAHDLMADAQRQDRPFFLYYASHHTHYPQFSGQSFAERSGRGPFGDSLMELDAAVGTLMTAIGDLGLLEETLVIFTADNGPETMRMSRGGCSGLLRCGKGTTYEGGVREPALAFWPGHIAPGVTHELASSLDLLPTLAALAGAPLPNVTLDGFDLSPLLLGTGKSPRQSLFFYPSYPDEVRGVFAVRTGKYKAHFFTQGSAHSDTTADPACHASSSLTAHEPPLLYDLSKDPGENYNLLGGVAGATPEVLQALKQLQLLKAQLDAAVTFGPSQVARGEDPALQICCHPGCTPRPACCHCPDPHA
Summary of the method: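 First, ASA-I179S fibroblasts from an MLD patient adhered for 6 hrs. Next, compounds were added for 48h. Then pNCS substrate (0.5mM final) with lysis buffer reacted 14h at room temperature before NaOH stop and fluorescence measurement.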

[4] = qHTS for compounds that reverse cellular toxicity of Amyloid beta (A-beta) peptide in yeast: LOPAC Validation Assay (AID 720559)
Summary of the method: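 Activity is expressed relative to DMSO and an equimolar ferric chloride/clioquinol mix. Compounds were pinned into medium with A-beta-expressing yeast, grown 48 hr at 30 C, then read by absorbance at 600 nm.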

[5] = qHTS for Activators of Parkin Expression: LOPAC Validation Assay (NLuc Reporter) (AID 720572)
Summary of the method: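 Cells harboring the Parkin-promoter coincidence reporter were treated for 24 h at seven concentrations. NLuc output was measured sequentially after the FLuc channel and scaled between DMSO and positive control values.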

[6] = qHTS for Activators of Parkin Expression: LOPAC Validation Assay (FLuc Reporter) (AID 720573)
Summary of the method: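 A neuronal cell line harbouring FLuc and NLuc reporters behind the Parkin promoter was exposed to compounds for 24 h. Firefly luciferase signal, measured after 10 min with detection reagent, was scaled to DMSO and positive-control wells.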

[7] = molecular target: T1, Hexokinase-4 (Homo sapiens) + Glucokinase regulatory protein (Homo sapiens) (UniProt P35557+Q14397); assay: qHTS assay for inhibitors of recombinant human GCK-GKRP interaction: ADP-Glo assay (AID 743206)
T1 sequence (P35557 whole entry, looked up): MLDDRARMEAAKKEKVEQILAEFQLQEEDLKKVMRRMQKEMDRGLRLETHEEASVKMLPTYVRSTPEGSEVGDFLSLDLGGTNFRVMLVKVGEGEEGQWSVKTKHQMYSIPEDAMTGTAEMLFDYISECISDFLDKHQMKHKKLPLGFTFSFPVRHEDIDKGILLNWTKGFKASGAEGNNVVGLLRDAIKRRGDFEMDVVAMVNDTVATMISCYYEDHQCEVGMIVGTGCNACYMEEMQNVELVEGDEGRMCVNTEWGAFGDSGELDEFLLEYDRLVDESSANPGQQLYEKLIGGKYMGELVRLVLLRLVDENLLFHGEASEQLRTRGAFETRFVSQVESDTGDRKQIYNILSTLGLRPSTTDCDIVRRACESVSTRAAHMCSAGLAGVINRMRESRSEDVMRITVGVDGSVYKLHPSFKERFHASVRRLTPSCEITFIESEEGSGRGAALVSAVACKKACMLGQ
T1 sequence (Q14397 whole entry, looked up): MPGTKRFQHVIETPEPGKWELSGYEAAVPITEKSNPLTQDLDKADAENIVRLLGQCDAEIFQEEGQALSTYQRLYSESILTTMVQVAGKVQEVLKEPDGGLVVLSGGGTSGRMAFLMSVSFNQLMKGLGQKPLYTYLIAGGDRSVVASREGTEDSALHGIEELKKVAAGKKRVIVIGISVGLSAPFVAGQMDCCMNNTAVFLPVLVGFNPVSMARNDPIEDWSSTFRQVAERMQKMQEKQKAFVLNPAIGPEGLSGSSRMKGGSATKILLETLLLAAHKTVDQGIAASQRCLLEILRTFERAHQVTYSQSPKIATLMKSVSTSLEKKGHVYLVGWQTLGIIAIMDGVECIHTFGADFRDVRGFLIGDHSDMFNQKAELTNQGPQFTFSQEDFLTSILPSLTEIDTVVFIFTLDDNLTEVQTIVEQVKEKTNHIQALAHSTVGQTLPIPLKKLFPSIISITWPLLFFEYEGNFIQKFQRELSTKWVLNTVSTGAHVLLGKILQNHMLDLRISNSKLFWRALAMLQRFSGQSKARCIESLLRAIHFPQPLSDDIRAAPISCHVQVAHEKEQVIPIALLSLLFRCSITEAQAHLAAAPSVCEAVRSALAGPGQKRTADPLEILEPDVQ
Summary of the method: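 Pin-transferred compounds meet a 15 nM GST-GCK/15 nM FLAG-GKRP/2 uM S6P mix (dispense concentrations). ATP is then added to 0.4 mM final with 5 mM glucose, and the reaction runs 60 min at room temperature. ADP is quantified luminescently.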

[8] = molecular target: T1, Hexokinase-4 (Homo sapiens) + Glucokinase regulatory protein (Homo sapiens); assay: qHTS assay for inhibitors of recombinant human GCK-GKRP interaction: HTRF assay (AID 743207)
Summary of the method: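 Steps: dispense GCK–GKRP complex (5 nM each, GST- and FLAG-tagged) with 2 uM S6P; pin in compounds; add XL665/Eu-cryptate-labelled antibodies; incubate 60 min at room temperature; read time-resolved FRET at 665 and 615 nm.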

[9] = Natriuretic polypeptide receptor (hNpr1) antagonism - Pilot counterscreen GloSensor control cell line (AID 1347045; calls by dose curve)
Summary of the method: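 Cells were first seeded and incubated overnight at 37C, then loaded with 2% GloSensor substrate for 2 h. Compounds were added for 30 min at room temperature, followed by a baseline read, 50 uM SNP and a final read after 20 min.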

[10] = molecular target: Atrial natriuretic peptide receptor 1 (Homo sapiens) (UniProt P16066); assay: Natriuretic polypeptide receptor (hNpr1) antagonism - Pilot screen (AID 1347049; calls by dose curve;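 note: HEK293 cells with hNpr1 and GloSensor cGMP luciferase stimulated by 0.1 nM hNppA; agonist-evoked cGMP luminescence read 20 min after hNppA addition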)
Summary of the method: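 Cells expressing receptor plus cGMP biosensor are seeded and incubated overnight at 37C, then loaded with GloSensor reagent (2% final) at room temperature for 2 h. Library compounds go on for 30 min. A pre-read precedes agonist (hNppA, 0.1 nM final) and a 20-min readout.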

[11] = molecular target: Atrial natriuretic peptide receptor 2 (Homo sapiens) (UniProt P20594); assay: Natriuretic polypeptide receptor (hNpr2) antagonism - Pilot subtype selectivity assay (AID 1347050; calls by dose curve)
Summary of the method: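 Read-out: GloSensor luminescence (CCD imager), baseline vs post-stimulation. HEK293 cells expressing hNpr2; compounds pre-incubated 30-50 min at ambient temperature; hNppC 1 nM final, 20 min.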

[12] = molecular target: T2, Tyrosine-protein phosphatase non-receptor type substrate 1 (Homo sapiens) + Leukocyte surface antigen CD47 (Homo sapiens) (UniProt P78324+Q08722); assay: CD47-SIRPalpha protein protein interaction - LANCE assay qHTS validation (AID 1347057; active = well fitted curve in the direction sought with a large enough effect in the signal ratio, with a control signal flat, not every such curve was filed as active; the % refers to the signal ratio)
T2 sequence (P78324 whole entry, looked up, the tested form may be a part): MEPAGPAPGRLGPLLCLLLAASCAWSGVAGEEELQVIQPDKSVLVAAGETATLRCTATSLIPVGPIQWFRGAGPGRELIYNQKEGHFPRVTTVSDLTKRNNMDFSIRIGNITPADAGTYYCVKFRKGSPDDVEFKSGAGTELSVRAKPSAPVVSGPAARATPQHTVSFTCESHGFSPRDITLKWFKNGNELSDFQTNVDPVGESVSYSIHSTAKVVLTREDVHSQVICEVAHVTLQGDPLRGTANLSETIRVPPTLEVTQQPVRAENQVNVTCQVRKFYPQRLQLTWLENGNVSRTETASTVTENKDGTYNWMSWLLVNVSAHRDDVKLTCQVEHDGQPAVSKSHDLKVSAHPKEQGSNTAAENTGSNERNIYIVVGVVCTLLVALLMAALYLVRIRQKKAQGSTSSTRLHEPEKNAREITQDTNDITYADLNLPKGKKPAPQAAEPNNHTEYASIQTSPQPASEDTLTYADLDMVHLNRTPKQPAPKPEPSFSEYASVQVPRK
T2 sequence (Q08722 whole entry, looked up, the tested form may be a part): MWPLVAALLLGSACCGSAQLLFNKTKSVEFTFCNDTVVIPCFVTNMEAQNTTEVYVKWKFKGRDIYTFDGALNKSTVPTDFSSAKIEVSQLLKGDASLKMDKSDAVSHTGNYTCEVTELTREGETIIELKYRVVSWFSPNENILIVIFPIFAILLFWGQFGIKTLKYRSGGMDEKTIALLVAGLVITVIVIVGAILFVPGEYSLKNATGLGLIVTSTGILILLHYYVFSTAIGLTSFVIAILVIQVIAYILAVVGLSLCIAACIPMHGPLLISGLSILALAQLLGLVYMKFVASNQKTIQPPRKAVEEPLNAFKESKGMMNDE
Summary of the method: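 Inhibition of soluble CD47/SIRPalpha ectodomain association by titrated compounds, measured as 665/615 nm time-resolved FRET ratio after sequential 30 min room-temperature incubations.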

[13] = molecular target: T2, Tyrosine-protein phosphatase non-receptor type substrate 1 (Homo sapiens) + Leukocyte surface antigen CD47 (Homo sapiens); assay: CD47-SIRPalpha protein protein interaction - HTRF assay qHTS validation (AID 1347058; active = well fitted curve in the direction sought with a large enough effect in the signal ratio, not every such curve was filed as active; the % refers to the signal ratio)
Summary of the method: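 Soluble extracellular domains (6His-CD47, Avi-tag-biotinylated SIRPalpha) in PBS pH 7.4 with 0.05% IGEPAL CA-630. Compounds were preincubated 30 min at RT with CD47 and anti-His-Eu, then SIRPalpha and SAV-XL665 were added. TR-FRET 665/615 ratio.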

[14] = molecular target: T2, Tyrosine-protein phosphatase non-receptor type substrate 1 (Homo sapiens) + Leukocyte surface antigen CD47 (Homo sapiens); assay: CD47-SIRPalpha protein protein interaction - Alpha assay qHTS validation (AID 1347059);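 note: bead proximity luminescence from CD47 binding SIRPalpha after compound preincubation with SIRPalpha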
Summary of the method: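 In PBS (pH 7.4) with 0.05% IGEPAL CA-630, compound is preincubated with biotin-Avi-SIRPalpha ectodomain before His-CD47 ectodomain and affinity beads are added. Light-protected room-temperature incubations; AlphaScreen readout.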

[15] = molecular target: Parathyroid hormone/parathyroid hormone-related peptide receptor (Homo sapiens) (UniProt Q03431); assay: qHTS for PTHR1 Agonists: Optimization Screen against the NCGC LOPAC library (AID 1347079);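 note: GloSensor cAMP luminescence in HEK-293 GP2 cells expressing human PTHR1 with IBMX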
Summary of the method: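 HEK-293 GP2 cells, PTHR1 + GloSensor cAMP; 3000 cells/well, o/n. Luciferin + IBMX 0.5mM each (stock), 1 hr 37C. Cpd titration, 1 hr 37C. Lum after 15 min RT. Ctrl M-PTH(1-15) top 10uM.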

[16] = molecular target: N-terminal Xaa-Pro-Lys N-methyltransferase 1 (Homo sapiens) (UniProt Q9BV86); assay: qHTS Assay for Inhibitors of N-terminal methyltransferase 1 (NTMT1): LOPAC validation of the NTMT1 SAHH-coupled ThioGlo3 Assay (AID 1347143);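 note: SAH from peptide methylation measured as thiol fluorescence via SAHH coupling and ThioGlo3; potency is the fitted concentration of half-maximal effect; nearly all actives have a fitted effect of over 70% in size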
N-terminal Xaa-Pro-Lys N-methyltransferase 1 (Homo sapiens), sequence (Q9BV86 whole entry, looked up): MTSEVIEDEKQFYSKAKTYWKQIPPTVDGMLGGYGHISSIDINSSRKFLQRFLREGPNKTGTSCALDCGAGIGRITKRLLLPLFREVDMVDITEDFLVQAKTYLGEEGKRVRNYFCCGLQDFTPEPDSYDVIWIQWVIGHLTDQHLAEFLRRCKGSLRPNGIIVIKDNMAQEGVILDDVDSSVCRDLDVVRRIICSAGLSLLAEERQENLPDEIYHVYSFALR
Summary of the method: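 In this qHTS pilot against the LOPAC set, 125nM NTMT1 met compounds tested at multiple concentrations, and fluorescence was normalized to background.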

[17] = qHTS to identify inhibitors of the type 1 interferon - major histocompatibility complex class I in skeletal muscle: primary screen against the NCATS LOPAC collection (AID 1347405);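 note: human myoblasts with HiBiT tag on endogenous HLA-B stimulated by IFN-beta; lytic HiBiT luminescence reporting HLA-B protein level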
Summary of the method: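 First, engineered myoblasts carrying HLA-B-HiBiT were seeded in medium lacking dexamethasone with 4 ng/ml IFN-beta. After 1 hr, compounds were pinned in (top 46 uM final, 7 points). After 24 hrs at 37 C, luminescence was measured following 10 min lysis.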

[18] = Validation qHTS assay for inhibitors of Activation Induced Cytidine Deaminase (AID): UDG Counterscreen signal (AID 1347427)
Summary of the method: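 Fluorescence at 560 nm excitation, 665 nm emission reports UDG signal after 250 mM NaOH (2x) addition and 30 min. Enzymes (AID 1 uM, UDG 2 U/mL, at 4/3x) preincubated 10 min with compound, then 4 h with 4x 250 nM DJC20/DJC23 substrate at room temperature.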

[19] = molecular target: Single-stranded DNA cytosine deaminase (Homo sapiens) (UniProt Q9GZX7); assay: Validation qHTS assay for inhibitors of Activation Induced Cytidine Deaminase (AID): AID signal (AID 1347429)
Single-stranded DNA cytosine deaminase (Homo sapiens), sequence (Q9GZX7 whole entry, looked up): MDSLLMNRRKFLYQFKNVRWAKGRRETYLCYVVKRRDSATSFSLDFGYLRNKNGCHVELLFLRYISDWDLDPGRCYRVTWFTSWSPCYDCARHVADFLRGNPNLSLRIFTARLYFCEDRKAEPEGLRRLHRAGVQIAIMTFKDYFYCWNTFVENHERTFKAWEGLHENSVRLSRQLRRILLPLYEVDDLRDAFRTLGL
Summary of the method: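 Steps: dispense AID with UDG; pin-transfer compound up to 114 uM final; add DJC20/DJC23 substrate and hold 4 hr at room temperature; add NaOH, hold 30 min; read FRET signal (540/590 nm).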

[20] = molecular target: Calcium and integrin-binding protein 1 (Homo sapiens) (UniProt Q99828); assay: Validation qHTS for Identification of Calcium Integrin Binding protein 1 (CIB1) Competitor (AID 1508618)
Calcium and integrin-binding protein 1 (Homo sapiens), sequence (Q99828 whole entry, looked up): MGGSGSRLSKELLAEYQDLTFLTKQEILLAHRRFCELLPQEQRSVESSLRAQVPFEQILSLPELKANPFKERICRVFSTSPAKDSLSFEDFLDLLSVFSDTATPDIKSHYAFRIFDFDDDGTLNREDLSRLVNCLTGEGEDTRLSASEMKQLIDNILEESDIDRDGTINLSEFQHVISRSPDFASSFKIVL
Summary of the method: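 In this qHTS validation, the LOPAC set (up to 114 uM) was tested for blocking CIB1 binding to a fluorescein-tagged alphaIIb peptide, with FP detection at 480/540 nm.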

[21] = Primary qHTS for small molecule stabilizers of the endoplasmic reticulum resident proteome: Secreted ER Calcium Modulated Protein (SERCaMP) assay (AID 1508630)
Summary of the method: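 The SH-SY5Y reporter protocol was run at 3 concentrations up to 38.3 uM (primary) or 11 concentrations (follow-up): 16 h compound, 100 nM thapsigargin for 4 h, then extracellular luciferase luminescence.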

Papain (Carica papaya) = Papain (Carica papaya) (UniProt P00784); assay: Primary qHTS assay for inhibitors of the protease papain (AID 1645873);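 note: papain turnover of Z-FR-AMC read as the AMC fluorescence gain over 10 min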
Papain (Carica papaya), sequence (P00784 whole entry, looked up): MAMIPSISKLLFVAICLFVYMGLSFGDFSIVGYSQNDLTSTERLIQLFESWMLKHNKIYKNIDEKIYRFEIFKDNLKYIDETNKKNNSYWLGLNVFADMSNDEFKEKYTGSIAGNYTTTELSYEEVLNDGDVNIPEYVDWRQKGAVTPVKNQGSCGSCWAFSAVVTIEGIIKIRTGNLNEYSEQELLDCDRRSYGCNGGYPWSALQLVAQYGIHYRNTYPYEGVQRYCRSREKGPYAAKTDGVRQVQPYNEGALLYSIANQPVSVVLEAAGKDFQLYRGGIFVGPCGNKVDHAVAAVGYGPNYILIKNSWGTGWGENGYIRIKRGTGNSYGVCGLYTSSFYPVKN

[22] = molecular target: Catechol O-methyltransferase (Homo sapiens) (UniProt P21964); assay: Confirmatory Screen for Target Class Profiling of Small Molecule Inhibitors of Methyltransferases (AID 1745852); details: MTase-Glo luminescence, SAH detection, recombinant enzyme; measured here: COMT max response; stronger effect = lower value
Catechol O-methyltransferase (Homo sapiens), sequence (P21964 whole entry, looked up): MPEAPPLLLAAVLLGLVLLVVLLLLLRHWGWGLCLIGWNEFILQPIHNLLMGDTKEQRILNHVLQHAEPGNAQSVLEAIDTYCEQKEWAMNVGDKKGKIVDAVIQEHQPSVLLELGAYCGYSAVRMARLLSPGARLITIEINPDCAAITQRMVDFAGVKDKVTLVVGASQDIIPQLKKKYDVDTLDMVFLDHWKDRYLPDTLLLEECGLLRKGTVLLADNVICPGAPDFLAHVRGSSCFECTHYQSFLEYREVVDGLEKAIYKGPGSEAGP

[23] = molecular target: Guanidinoacetate N-methyltransferase (Homo sapiens) (UniProt Q14353); assay: as above; details: activity change, negative = inhibition: at 57.3 µM (top of the series) unless noted
[24] = molecular target: Nicotinamide N-methyltransferase (Homo sapiens) (UniProt P40261); assay: as above; details: MTase-Glo luminescence, SAH detection, recombinant enzyme; measured here: NNMT max response; stronger effect = lower value
Nicotinamide N-methyltransferase (Homo sapiens), sequence (P40261 whole entry, looked up): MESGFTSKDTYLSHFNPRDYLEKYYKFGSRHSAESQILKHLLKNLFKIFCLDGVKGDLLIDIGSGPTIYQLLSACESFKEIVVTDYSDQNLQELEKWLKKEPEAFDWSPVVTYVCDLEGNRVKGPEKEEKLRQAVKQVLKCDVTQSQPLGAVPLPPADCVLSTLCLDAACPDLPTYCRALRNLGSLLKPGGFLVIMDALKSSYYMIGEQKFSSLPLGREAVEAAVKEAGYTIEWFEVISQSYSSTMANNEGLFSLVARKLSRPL

[25] = molecular target: Phenylethanolamine N-methyltransferase (Homo sapiens) (UniProt P11086); assay: as above; details: MTase-Glo luminescence, SAH detection, recombinant enzyme; measured here: PNMT max response; stronger effect = lower value
Phenylethanolamine N-methyltransferase (Homo sapiens), sequence (P11086 whole entry, looked up): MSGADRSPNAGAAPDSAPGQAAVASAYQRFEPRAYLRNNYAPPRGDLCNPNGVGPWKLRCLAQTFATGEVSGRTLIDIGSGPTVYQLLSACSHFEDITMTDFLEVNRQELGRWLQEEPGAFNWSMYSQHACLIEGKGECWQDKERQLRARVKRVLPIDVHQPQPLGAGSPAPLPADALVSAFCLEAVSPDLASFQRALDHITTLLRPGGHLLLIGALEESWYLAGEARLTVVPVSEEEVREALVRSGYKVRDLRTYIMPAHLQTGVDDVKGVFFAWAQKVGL

[26] = molecular target: Metallo-beta-lactamase type 2 (Klebsiella pneumoniae) (UniProt C7C422); assay: qHTS to identify inhibitors of the New Delhi Metallo-beta-lactamase (NDM): assay validation screen against the NCATS LOPAC Collection (AID 1794843);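 note: nitrocefin turnover by NDM-1 measured as 485 nm absorbance at plateau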
Metallo-beta-lactamase type 2 (Klebsiella pneumoniae), sequence (C7C422 whole entry, looked up): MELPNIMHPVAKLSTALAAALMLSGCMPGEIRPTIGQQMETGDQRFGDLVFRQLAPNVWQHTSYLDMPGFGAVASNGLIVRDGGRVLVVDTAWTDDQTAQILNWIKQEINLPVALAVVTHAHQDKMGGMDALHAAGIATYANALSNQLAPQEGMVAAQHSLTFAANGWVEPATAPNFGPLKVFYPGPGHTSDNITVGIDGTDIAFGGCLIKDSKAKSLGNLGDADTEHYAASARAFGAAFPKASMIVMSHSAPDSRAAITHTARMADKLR
Summary of the method: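 Nitrocefin hydrolysis (50 uM substrate stock) by NDM-1, 2 nM final, was followed by 485 nm absorbance after compound preincubation; buffer was 50 mM HEPES pH 7.0, 1 uM ZnSO4, 0.01% Tween20.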

[27] = molecular target: Glutathione peroxidase 1 (Homo sapiens) (UniProt P07203); assay: Primary qHTS Assay for Inhibitors of Recombinant Selenoprotein Glutathione Peroxidase 1 (GPX1) (AID 1845191); note: nearly all actives have a fitted effect of over 65% in size
Glutathione peroxidase 1 (Homo sapiens), sequence (P07203 whole entry, looked up): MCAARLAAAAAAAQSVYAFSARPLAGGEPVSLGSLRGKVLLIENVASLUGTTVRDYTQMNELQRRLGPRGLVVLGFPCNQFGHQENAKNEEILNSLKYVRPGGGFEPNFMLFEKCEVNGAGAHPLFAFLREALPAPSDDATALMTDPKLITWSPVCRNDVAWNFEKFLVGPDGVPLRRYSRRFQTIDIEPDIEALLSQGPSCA
Summary of the method: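 GPX1 10 nM, GR 100 nM, GSH 1 mM, NADPH 0.5 mM, CHP 0.5 mM (final). 30-min cpd preincubation, RT. Ex340/Em450 read t=0, t=15 min.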

[28] = molecular target: Phospholipid hydroperoxide glutathione peroxidase GPX4 (Homo sapiens) (UniProt P36969); assay: Primary qHTS Assay for Inhibitors of Recombinant Selenoprotein Glutathione Peroxidase 4 (GPX4) (AID 1845192); details: outcome: dose series up to 50 µM unless noted; note: nearly all actives have a fitted effect of over 65% in size
Phospholipid hydroperoxide glutathione peroxidase GPX4 (Homo sapiens), sequence (P36969 whole entry, looked up): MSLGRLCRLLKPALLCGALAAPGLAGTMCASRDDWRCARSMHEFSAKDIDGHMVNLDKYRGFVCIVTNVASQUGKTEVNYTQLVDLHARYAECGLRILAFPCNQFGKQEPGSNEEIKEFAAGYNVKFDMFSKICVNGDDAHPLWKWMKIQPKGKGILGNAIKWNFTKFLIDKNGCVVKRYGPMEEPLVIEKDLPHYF
Summary of the method: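 qHTS, GR-coupled: GPX4 200 nM + cpd 30 min RT → GSH 1 mM, NADPH 0.5 mM, GR 100 nM → CHP 0.5 mM start; fluor 340/450 at t0 and t15 min; no-enzyme wells as control.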

Oc1cc2c(c(Cl)c1O)CCNCC2c1ccccc1 (centres undefined)
-10.3%: activity [24]
7.26%: activity [25]
72.9%: activity [22]
2.7%: activity change, negative = inhibition [23]
active: Potency [1] 1.12 µM | Potency [16] 39.8 µM
inactive: outcome [2] | Potency [3] | outcome [4] | outcome [5] | Potency [6] | outcome [7] | outcome [8] | Potency [9] | Potency [10] | Potency [11] | outcome [12] | outcome [13] | Potency [14] | outcome [15] | Potency [17] | outcome [18] | Potency [19] | outcome [20] | Potency [21] | Potency (Papain (Carica papaya)) | Potency [26] | Potency [27] | Potency [28]
